Data on 69 molecules can be found in the antibiotic and cytotoxicity screens of Wong et al. (2023).

Screen size: about 39,000 compounds; about 1,500 (3.8%) were called active. What follows is part of a selection rich in actives, with near analogues and random picks from the rest.

The test system of this assay is HSkMC (human skeletal muscle cells). The assay can be described thus: cytotoxicity call (relative viability < 0.9). The note with it: 10 µM.
Turning to `C[C@@H]1CN([C@H](C)CO)C(=O)c2cccc(NC(=O)c3ccc(-c4nccs4)cc3)c2O[C@H]1CN(C)S(=O)(=O)c1ccc(Cl)cc1`, the cytotoxicity call was “inactive”.

For `C[C@@H](NC(=O)C[C@H]1C=C[C@H](NC(=O)CN2CCOCC2)[C@@H](CO)O1)c1ccccc1`, the cytotoxicity call was “inactive”.

Regarding `COc1ccc(S(=O)(=O)N(C)C[C@H]2OCCCC[C@H](C)Oc3ccc(NC(=O)c4ccccc4)cc3C(=O)N([C@@H](C)CO)C[C@H]2C)cc1`, the cytotoxicity call was “inactive”. Turning to `Cc1ccc(S(=O)(=O)N(C)C[C@@H]2Oc3ccc(NC(=O)Nc4ccc(C(F)(F)F)cc4)cc3CC(=O)N([C@@H](C)CO)C[C@@H]2C)cc1`, the cytotoxicity call is “active”. On to `C[C@H]1CN([C@@H](C)CO)C(=O)Cc2cc(NC(=O)CCCN(C)C)ccc2O[C@@H]1CN(C)C(=O)Nc1ccc2c(c1)OCO2`, for which the cytotoxicity call was “inactive”. The same measure for `Cc1noc(C)c1S(=O)(=O)N(C)C[C@@H]1OCCCC[C@H](C)Oc2ccc(NS(C)(=O)=O)cc2C(=O)N([C@H](C)CO)C[C@@H]1C`: “inactive”; for `C[C@@H]1CCCCO[C@H](CN(C)Cc2ccc(C(=O)O)cc2)[C@H](C)CN([C@@H](C)CO)C(=O)c2cc(NS(=O)(=O)c3ccc(F)cc3)ccc2O1`: “inactive”; for `Cc1noc(C)c1NC(=O)N(C)C[C@@H]1OCCCC[C@@H](C)Oc2ccc(NC(=O)Nc3cccc4ccccc34)cc2C(=O)N([C@H](C)CO)C[C@@H]1C`: “inactive”.

`CCCCC(CC)CN1CN(CC(CC)CCCC)CC(C)(N)C1` (centres undefined): the cytotoxicity call was “active”. Turning to `C[C@@H]1CN([C@H](C)CO)C(=O)c2cc(NC(=O)Nc3ccc(C(F)(F)F)cc3)ccc2O[C@@H]1CN(C)Cc1ccc(C(F)(F)F)cc1`, the cytotoxicity call is “active”. As to `C[C@H](CO)N1C[C@H](C)[C@H](CN(C)Cc2ccc(Cl)c(Cl)c2)Oc2ccc(NC(=O)Cc3ccccc3)cc2C1=O`, the cytotoxicity call is “inactive”.

Regarding `[N-]=[N+]=N[C@]1(CO)O[C@@H](n2ccc(N)nc2=O)[C@H](O)[C@@H]1O`, the cytotoxicity call is “inactive”.

Consider `C[C@@H]1CCCCO[C@@H](CN(C)C(=O)c2ccccc2)[C@@H](C)CN([C@@H](C)CO)C(=O)c2cc(NC(=O)CCC(F)(F)F)ccc2O1`, for which the cytotoxicity call is “inactive”.

As to `C=C(C)C1CCC2(C)CCC3(C)C(CCC4C5(C)CCC(O)C(C)(C)C5CCC43C)C12` (centres undefined), the cytotoxicity call is “inactive”. The same measure for `C[C@@H]1CN([C@@H](C)CO)S(=O)(=O)c2ccc(C#CC(C)(C)O)cc2O[C@@H]1CN(C)Cc1ccc(F)cc1`: “inactive”; for `C[C@@H]1CN([C@@H](C)CO)C(=O)c2cccc(NS(C)(=O)=O)c2O[C@@H]1CN(C)S(C)(=O)=O`: “inactive”; for `COc1ccccc1CNC(=O)C[C@@H]1C[C@@H]2c3cc(NC(=O)c4ccc5c(c4)OCO5)ccc3O[C@@H]2[C@@H](CO)O1`: “inactive”. The same measure for `O=C(C[C@@H]1CC[C@@H]2[C@H](COC[C@@H](O)CN2S(=O)(=O)c2ccc(Cl)cc2)O1)NCC1CCCCC1`: “inactive”; for `CCC(=O)Nc1ccc2c(c1)C(=O)N(C)C[C@@H](OC)[C@H](C)CN(C(=O)CN1CCOCC1)[C@H](C)CO2`: “inactive”; for `CC(=N)NCc1cccc(CN)c1`: “inactive”. The same measure for `C[C@H](CO)N1C[C@H](C)[C@H](CN(C)Cc2ccc(C(=O)O)cc2)Oc2ccc(NC(=O)c3ccncc3)cc2C1=O`: “inactive”; for `COc1ccccc1-c1cccc(-c2nc(C(=O)NCc3ccncc3)cc3c2[C@H](CCO)N([S@@](=O)C(C)(C)C)C3)c1`: “active”. Regarding `Cc1ccc(S(=O)(=O)N(C)C[C@@H]2Oc3ccc(NS(=O)(=O)c4cn(C)cn4)cc3C(=O)N([C@@H](C)CO)C[C@@H]2C)cc1`, the cytotoxicity call is “inactive”.

In the case of `C[C@@H]1CCCCO[C@H](CN(C)Cc2ccncc2)[C@@H](C)CN([C@H](C)CO)C(=O)c2cc(NC(=O)NC3CCCCC3)ccc2O1`, the cytotoxicity call is “inactive”. The same measure for `COc1ccc(S(=O)(=O)Nc2ccc3c(c2)CC(=O)N([C@@H](C)CO)C[C@@H](C)[C@H](CN(C)Cc2ccc(-c4ccccc4)cc2)O3)cc1`: “inactive”; for `C[C@@H]1CN([C@H](C)CO)S(=O)(=O)c2ccc(C#Cc3ccccn3)cc2O[C@H]1CN(C)Cc1ccccc1`: “inactive”; for `CC(C)CCCC(C)C1CCC2C3CCC4CC(O)CCC4(C)C3CCC12C` (stereo not drawn) [5alpha-CHOLESTANOL ]: “inactive”. The same measure for `C[C@@H]1CN([C@@H](C)CO)C(=O)Cc2cc(NC(=O)Nc3ccc4c(c3)OCO4)ccc2O[C@H]1CN(C)Cc1ccc(Oc2ccccc2)cc1`: “inactive”; for `CN(C)C(=O)c1cccc(-c2ccc3n(c2=O)C[C@H]2[C@H](CO)[C@@H](C(=O)NCC4CC4)N[C@@H]32)c1`: “inactive”; for `COc1ccc(NC(=O)N(C)C[C@@H]2Oc3ccc(NC(=O)Nc4cccc5ccccc45)cc3C(=O)N([C@H](C)CO)C[C@@H]2C)cc1`: “inactive”. The same measure for `C[C@@H]1CCCCO[C@H](CN(C)C(=O)Nc2ccc(C(F)(F)F)cc2)[C@@H](C)CN([C@@H](C)CO)C(=O)c2cc(NS(=O)(=O)c3ccc(Cl)cc3)ccc2O1`: “active”; for `C[C@@H]1CN([C@H](C)CO)C(=O)c2cc(NC(=O)Nc3ccccc3)ccc2O[C@H]1CN(C)Cc1ccc(Oc2ccccc2)cc1`: “inactive”; for `COc1ccccc1CNC(=O)C[C@@H]1C[C@H]2c3cc(NC(=O)c4ccc5c(c4)OCO5)ccc3O[C@H]2[C@H](CO)O1`: “active”.

As to `CCc1cccc(C(C)C)c1NC(=O)Nc1ccccc1`, the cytotoxicity call is “inactive”.

Turning to `O=C(C[C@H]1CC[C@@H](NS(=O)(=O)c2ccccc2)[C@H](CO)O1)NCc1ccncn1`, the cytotoxicity call was “inactive”. The same measure for `C[C@@H]1CCCCO[C@H](CN(C)C(=O)Nc2ccc(C(F)(F)F)cc2)[C@H](C)CN([C@H](C)CO)C(=O)c2cc(N(C)C)ccc2O1`: “inactive”.

Consider `COc1ccccc1C#Cc1ccc2c(c1)O[C@H](CN(C)Cc1ccncc1)[C@H](C)CN([C@@H](C)CO)S2(=O)=O`, for which the cytotoxicity call was “inactive”. With `COc1ccc(S(=O)(=O)Nc2ccc3c(c2)CC(=O)N([C@H](C)CO)C[C@@H](C)[C@@H](CN(C)Cc2ccc(-c4ccccc4)cc2)O3)cc1`, the cytotoxicity call is “active”. In the case of `C[C@@H]1CN([C@H](C)CO)C(=O)c2cccc(NC(=O)Nc3cccc4ccccc34)c2O[C@@H]1CN(C)C(=O)Nc1ccc(C(F)(F)F)cc1`, the cytotoxicity call is “active”. The same measure for `C[C@H](CO)N1C[C@H](C)[C@H](CN(C)C(=O)Nc2ccc(F)cc2)Oc2c(NC(=O)Nc3ccc(C(F)(F)F)cc3)cccc2C1=O`: “active”; for `C[C@H]1CN([C@@H](C)CO)C(=O)c2cc(NS(=O)(=O)c3ccccc3)ccc2O[C@H]1CN(C)Cc1ccc(-c2ccccc2)cc1`: “inactive”; for `CCCCCCc1nc(CCCc2cc3c(c(CCCCCC)n2)[Si](C(C)C)(C(C)C)O[C@H]3c2ccccc2)cc2c1[Si](C(C)C)(C(C)C)O[C@H]2c1ccccc1`: “inactive”. Regarding `CNC[C@H]1Oc2c(NS(=O)(=O)c3cn(C)cn3)cccc2C(=O)N([C@H](C)CO)C[C@H]1C`, the cytotoxicity call is “inactive”. `COc1ccccc1C#Cc1cnc2c(c1)C(=O)N([C@H](C)CO)C[C@H](C)[C@@H](CN(C)C(=O)CC1CC1)O2`: the cytotoxicity call was “inactive”. The same measure for `CC(C)NC(=O)N(C)C[C@H]1Oc2ccc(NC(=O)CCCN(C)C)cc2C(=O)N([C@H](C)CO)C[C@@H]1C`: “inactive”; for `C[C@@H]1CN([C@@H](C)CO)C(=O)c2cccc(NC(=O)Nc3cccc4ccccc34)c2O[C@@H]1CN(C)S(=O)(=O)c1cccs1`: “inactive”; for `C[C@H]1CN([C@@H](C)CO)C(=O)c2cccc(NC(=O)Nc3ccccc3)c2O[C@@H]1CN(C)Cc1ccc(-c2ccccc2)cc1`: “inactive”. The same measure for `COCC#Cc1ccc2c(c1)O[C@@H](CN(C)S(=O)(=O)c1ccc(F)cc1)[C@@H](C)CN([C@@H](C)CO)S2(=O)=O`: “active”; for `C[C@H]1CN([C@@H](C)CO)C(=O)c2cc(NC(=O)Nc3ccccc3)ccc2O[C@@H]1CN(C)Cc1ccc(Cl)c(Cl)c1`: “inactive”; for `COc1ccc(NC(=O)N(C)C[C@H]2Oc3c(NS(C)(=O)=O)cccc3C(=O)N([C@H](C)CO)C[C@@H]2C)cc1`: “inactive”. Take `Cc1noc(C)c1S(=O)(=O)N(C)C[C@H]1Oc2ccc(NC(=O)NC3CCCCC3)cc2CC(=O)N([C@@H](C)CO)C[C@H]1C`: the cytotoxicity call is “inactive”. The same measure for `C[C@@H]1CN([C@@H](C)CO)C(=O)c2cc(NS(=O)(=O)c3cccs3)ccc2O[C@@H](C)CCCCO[C@H]1CN(C)C(=O)Cc1ccccc1`: “inactive”. For the molecule `CC(C)NC(=O)N(C)C[C@H]1Oc2c(NS(=O)(=O)c3ccc(Cl)cc3)cccc2C(=O)N([C@H](C)CO)C[C@@H]1C`, the cytotoxicity call is “inactive”.

On to `COc1ccc(S(=O)(=O)N(C)C[C@H]2OCCCC[C@@H](C)Oc3ccc(NC(=O)Nc4ccc(C(F)(F)F)cc4)cc3C(=O)N([C@H](C)CO)C[C@H]2C)cc1`, for which the cytotoxicity call is “inactive”. The same measure for `C[C@H](CO)N1C[C@H](C)[C@@H](CN(C)C(=O)Nc2cccc3ccccc23)OCCCC[C@H](C)Oc2ccc(NS(=O)(=O)c3cccs3)cc2C1=O`: “active”; for `C[C@@H]1CN([C@H](C)CO)C(=O)Cc2cc(NS(=O)(=O)c3ccccc3)ccc2O[C@@H]1CN(C)Cc1ccc(Cl)c(Cl)c1`: “active”. The same measure for `C[C@H](CO)N1C[C@H](C)[C@H](CN(C)C(=O)Nc2ccc(F)cc2)OCCCC[C@H](C)Oc2ccc(NS(=O)(=O)c3ccccc3)cc2C1=O`: “inactive”; for `C[C@H]1CN([C@@H](C)CO)C(=O)c2cccc(NS(=O)(=O)c3cn(C)cn3)c2O[C@@H]1CN(C)CC1CCCCC1`: “inactive”; for `C[C@H](CO)N1C[C@H](C)[C@H](CN(C)C(=O)Nc2ccc(C(F)(F)F)cc2)OCCCC[C@H](C)Oc2ccc(NC(=O)NC3CCCCC3)cc2C1=O`: “inactive”. The same measure for `C[C@H](CO)N1C[C@H](C)[C@H](CN(C)S(=O)(=O)c2cn(C)cn2)OCCCC[C@H](C)Oc2ccc(NC(=O)Nc3ccc(C(F)(F)F)cc3)cc2C1=O`: “inactive”.

Regarding `C[C@@H]1CCCCO[C@@H](CN(C)C(=O)Nc2ccccc2)[C@H](C)CN([C@H](C)CO)C(=O)c2cc(NC(=O)Cc3ccccc3)ccc2O1`, the cytotoxicity call was “inactive”. The same measure for `CO[C@H]1C[C@H](O[C@H]2[C@H](C)O[C@@H](O[C@@H]3/C(C)=C/C[C@@H]4C[C@@H](C[C@]5(C=C[C@H](C)[C@@H](C6CCCCC6)O5)O4)OC(=O)[C@@H]4C=C(C)[C@@H](O)[C@H]5OC/C(=C\C=C\[C@@H]3C)[C@]54O)C[C@@H]2OC)O[C@@H](C)[C@@H]1O`: “inactive”; for `CO[C@@H]1CN(C)C(=O)c2cc(NS(C)(=O)=O)ccc2OC[C@@H](C)N(C(=O)CN(C)C)C[C@@H]1C`: “inactive”. For the molecule `C[C@H]1CN([C@@H](C)CO)C(=O)c2cccc(NS(C)(=O)=O)c2O[C@@H]1CN(C)S(=O)(=O)c1ccccc1`, the cytotoxicity call was “inactive”.

`Cn1cnc(CCNC(=O)C[C@H]2CC[C@H]3[C@@H](COC[C@H](O)CN3C(=O)Nc3ccc(C(F)(F)F)cc3)O2)c1`: the cytotoxicity call was “inactive”. In the case of `C[C@@H]1CN([C@@H](C)CO)C(=O)c2cc(NC(=O)Nc3ccc(C(F)(F)F)cc3)ccc2O[C@H]1CN(C)Cc1ccc(Cl)c(Cl)c1`, the cytotoxicity call is “inactive”.

`C[C@@H]1CN([C@H](C)CO)C(=O)c2cc(NC(=O)Cc3cn(C)c4ccccc34)ccc2O[C@@H]1CN(C)Cc1ccc(C(=O)Nc2ccccc2N)cc1`: the cytotoxicity call was “inactive”. The same measure for `C[C@@H]1CN([C@@H](C)CO)C(=O)Cc2cc(NC(=O)Nc3ccc(C(F)(F)F)cc3)ccc2O[C@@H]1CN(C)C(=O)Nc1cccc2ccccc12`: “active”; for `CC(C)CC#Cc1cnc2c(c1)C(=O)N([C@@H](C)CO)C[C@@H](C)[C@H](CN(C)S(=O)(=O)c1cn(C)cn1)O2`: “inactive”.
